This excerpt belongs to a sample that is enriched for hits.
Sm TGR inh = qHTS Assay for the Inhibitors of Schistosoma Mansoni Peroxiredoxins | purified TGR, DTNB reduction, TNB absorbance 405 nm | Potency, µM (series often up to 114 µM), inactives show top-dose activity change, negative = inhibition, most hits filed as inhibitors | 360,000 tested, 3% active | AID 485364, 2010; note: potency is the fitted concentration of half-maximal effect; % is set by controls: 0 for no effect and ±100 for the full control effect; nearly all actives have a fitted effect of over 60% in size
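First, TGR (20 nM dispensed) and NADPH were mixed with compound. Second, a 15 min room-temperature incubation followed. Third, further NADPH and then DTNB were added to start the reaction. Finally, TNB absorbance was monitored kinetically.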
LmPK inhibitor = qHTS Assay for Inhibitors of Leishmania Mexicana Pyruvate Kinase (LmPK). purified LmPK, Kinase-Glo ATP luminescence, 1 h. 290,000 tested, 0.37% active. Q27686. Potency, µM (series often up to 57.5 µM), without a hit: at the highest dose activity change, negative = inhibition, hits mostly inhibitors; note: potency is the fitted concentration of half-maximal effect; % is set by controls: 0 for no effect and ±100 for the full control effect
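ATP generated from ADP (0.1 mM) and PEP (0.5 mM) by 0.1 nM LmPK over 1 h at room temperature (pH 7.2 imidazole buffer) was detected by coupled luciferase luminescence. Values were normalized to uninhibited and no-enzyme wells.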
Shiga toxin inh = A qHTS for Small Molecule Inhibitors of Shiga Toxin; AID 2315, 2010; 290,000 tested, 9.2% active; inhibition, % at 38.7 µM; Vero cells, Shiga toxin protein synthesis inhibition reporter; in the data active = inhibition mostly above about 28%, no sharp cut-off; inactive = mostly below about 43%; note: 0% is about no effect
Tb PYK inh = qHTS of Trypanosoma Brucei Inhibitors. pyruvate kinase (Trypanosoma brucei), Q57TT1. TbPYK enzyme, Kinase-Glo Plus ATP luminescence, 45 min. Potency, µM (top dose mostly 76.8 µM), for inactives: at the highest dose activity, negative = inhibition, actives largely listed as inhibitors. 410,000 tested, 0.12% active. AID 624173, 2012; note: potency is the fitted concentration of half-maximal effect; % is set by controls: 0 for no effect and ±100 for the full control effect; nearly all actives have a fitted effect of over 50% in size
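Quantitative HTS: titrated library compounds versus trypanosomal pyruvate kinase in TEA buffer (pH 7.2) containing KCl, MgCl2, BSA and Tween-20. Reactions were initiated with ADP, 130 uM final. Kinase-Glo Plus luminescence was read after 45 min at RT.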
Giardia FBPA inh-1 = qHTS Assay for Inhibitors of Fructose-1,6-bisphosphate Aldolase from Giardia Lamblia. purified Giardia FBPA. Potency, µM (series often up to 59.6 µM), for the others: at the top dose activity, negative = inhibition, most hits filed as inhibitors. 290,000 tested, 0.71% active. A8B2U2; note: potency is the fitted concentration of half-maximal effect; % is set by controls: 0 for no effect and ±100 for the full control effect; nearly all actives have a fitted effect of over 55% in size
Target sequence (A8B2U2 whole entry, looked up): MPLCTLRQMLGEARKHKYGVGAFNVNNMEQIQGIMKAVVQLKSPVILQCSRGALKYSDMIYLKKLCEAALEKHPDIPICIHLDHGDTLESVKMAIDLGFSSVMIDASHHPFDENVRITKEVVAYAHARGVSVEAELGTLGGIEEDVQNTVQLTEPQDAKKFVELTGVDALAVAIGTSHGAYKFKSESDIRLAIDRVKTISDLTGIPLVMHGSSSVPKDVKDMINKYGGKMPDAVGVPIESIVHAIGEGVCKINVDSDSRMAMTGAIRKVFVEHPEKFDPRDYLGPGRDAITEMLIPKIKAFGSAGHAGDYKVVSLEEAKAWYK
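Giardia FBPA (40 nM reagent) was preincubated 10 min at RT with compound (up to 57.5 uM final), then substrate plus GAPDH/TPI/NAD/arsenate coupling system with diaphorase/resazurin was added; resorufin fluorescence (525/598 nm) was read after 20 min.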
CHX counter = Cycloheximide Counterscreen for Small Molecule Inhibitors of Shiga Toxin; cell reporter, cycloheximide protein synthesis inhibition counterscreen; max response, %; 300,000 tested, 12% active; in the data active = max response mostly above about 13%, no sharp cut-off; inactive = mostly below about 14%; note: read at 38.3 µM for the half of the compounds with a filed dose; 0% is about no effect
Giardia growth = qHTS Assay for Inhibitors of Fructose-1,6-bisphosphate Aldolase from Giardia Lamblia: Giardia lamblia growth inhibition. shares compounds with Giardia FBPA inh-1. Potency, µM (highest dose often 57.5 µM), inactives show top-dose activity change, negative = inhibition, usual class: inhibitors. Giardia lamblia trophozoite growth inhibition. 1,500 tested, 5% active;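 note: potency is the fitted concentration of half-maximal effect; trophozoites exposed to compound for 48 h at 37 °C; % is set by controls: 0 for no effect and ±100 for the full control effect; nearly all actives have a fitted effect of over 70% in size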
Mammal cell tox = qHTS Assay for Inhibitors of Fructose-1,6-bisphosphate Aldolase from Giardia Lamblia: Mammalian cellular toxicity; mammalian cell viability counter-screen, qHTS; Potency, µM (top dose mostly 57.5 µM), for inactives: at the highest dose viability change, negative = toxicity, most hits filed as inhibitors; shares compounds with Giardia FBPA inh-1; 1,500 tested, 4% active; AID 2786, 2010;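 note: Chinese hamster ovary cells used as mammalian cytotoxicity surrogate; viability measured as cellular ATP by luminescence; potency is the fitted concentration of half-maximal effect; compound exposure lasted 48 h before reading; % is set by controls: 0 for no effect and ±100 for the full control effect; nearly all actives have a fitted effect of over 60% in size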
Giardia FBPA inh-2 = qHTS Assay for Inhibitors of Fructose-1,6-bisphosphate Aldolase from Giardia Lamblia: Primary screen confirmation | 1,500 tested, 5% active | shares compounds with Giardia FBPA inh-1 | purified Giardia aldolase enzyme activity, qHTS | Potency, µM (top dose mostly 57.5 µM), for inactives: at the highest dose activity change, negative = inhibition, hits mostly inhibitors | AID 2787, 2010; note: potency is the fitted concentration of half-maximal effect; % is set by controls: 0 for no effect and ±100 for the full control effect; nearly all actives have a fitted effect of over 45% in size
Rabbit FBPA inh = qHTS Assay for Inhibitors of Fructose-1,6-bisphosphate Aldolase from Giardia Lamblia: Rabbit FBPA Selectivity; shares compounds with Giardia FBPA inh-1; Potency, µM (series often up to 57.5 µM), inactives show top-dose activity, negative = inhibition, most hits filed as inhibitors; Rabbit muscle FBPA enzyme inhibition, selectivity counter-screen; 1,500 tested, 4% active; note: potency is the fitted concentration of half-maximal effect; % is set by controls: 0 for no effect and ±100 for the full control effect; nearly all actives have a fitted effect of over 60% in size
Target sequence (P00883 whole entry, looked up): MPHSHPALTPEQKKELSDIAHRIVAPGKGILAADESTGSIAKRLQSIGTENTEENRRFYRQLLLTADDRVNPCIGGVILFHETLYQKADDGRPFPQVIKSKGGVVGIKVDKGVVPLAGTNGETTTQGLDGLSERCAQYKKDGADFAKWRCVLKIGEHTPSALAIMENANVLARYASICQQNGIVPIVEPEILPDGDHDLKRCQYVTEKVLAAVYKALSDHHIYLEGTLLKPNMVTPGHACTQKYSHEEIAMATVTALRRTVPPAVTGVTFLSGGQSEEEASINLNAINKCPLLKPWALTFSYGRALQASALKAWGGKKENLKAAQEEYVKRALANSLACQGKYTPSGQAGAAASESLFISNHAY
GAPDH counter = qHTS Assay for Inhibitors of Fructose-1,6-bisphosphate Aldolase from Giardia Lamblia: Coupling assay counterscreen confirmation; GAPDH coupling enzyme counterscreen, biochemical, qHTS; Potency, µM (series often up to 57.5 µM), for the others: top-dose activity change, negative = inhibition, usual class: inhibitors; AID 2795, 2010; shares compounds with Giardia FBPA inh-1; 1,500 tested, 6% active; note: potency is the fitted concentration of half-maximal effect; % is set by controls: 0 for no effect and ±100 for the full control effect; nearly all actives have a fitted effect of over 55% in size
An asterisk follows results filed as active; [ ] = remark or other dose. Unless noted, calls come from the whole dose curve; as a rule, active = well fitted curve in the direction sought with a large enough effect; inconclusive = small, poorly fitted or top-dose-only effect, or another doubt; inactive = no such curve, though single readings can be large; an effect the other way counts as inactive or inconclusive.

What do the screens show for `O=C(COC(=O)c1ccc([N+](=O)[O-])o1)Nc1cccc(S(=O)(=O)N2CCOCC2)c1`?
Sm TGR inh: inconclusive; LmPK inhibitor: -1%; Shiga toxin inh: 7; Tb PYK inh: 3%; Giardia FBPA inh-1: -9%; CHX counter: 7

Results for O=C(O)c1ccc(Cl)c(S(=O)(=O)Nc2ccc3[nH]c(=O)[nH]c3c2)c1 ?
Sm TGR inh: -1%; LmPK inhibitor: 8%; Shiga toxin inh: 8; Tb PYK inh: -5%; Giardia FBPA inh-1: inconclusive; CHX counter: 0; Giardia growth: 21%[38.3 µM]; Mammal cell tox: -13%; Giardia FBPA inh-2: 18µM*; Rabbit FBPA inh: inconclusive; GAPDH counter: 16µM*

How did CCN(CC)S(=O)(=O)c1ccc(C)c(NC(=O)CNCCN(C(C)C)C(C)C)c1 do in these assays?
LmPK inhibitor: 3%; Shiga toxin inh: 49; Tb PYK inh: 37%; Giardia FBPA inh-1: 14µM*; CHX counter: 2; Giardia growth: 24%; Mammal cell tox: 13%; Giardia FBPA inh-2: 7%; Rabbit FBPA inh: 3%; GAPDH counter: 12%

How did CCc1cccc(N2C(=O)N(CC(=O)NCc3cccc(OC)c3OC)c3ccccc3S2(=O)=O)c1 do in these assays?
Sm TGR inh: -1%; Tb PYK inh: -13%

What do the screens show for `COCCNC(=O)[C@H](C)/C=C(\c1cccnc1)C(NC(=O)OCc1ccccc1)c1ccc(C(=O)OC)cc1` (stereo partly drawn)?
Giardia FBPA inh-1: 3%

What do the screens show for `COc1cccc(CCc2nnc(CCC(=O)N3CCN(Cc4ccccn4)CC3)o2)c1`?
Sm TGR inh: 11µM*; LmPK inhibitor: -1%; Shiga toxin inh: 4; Tb PYK inh: 10%; Giardia FBPA inh-1: 5.6µM*; CHX counter: -2; Giardia growth: -1%[38.3 µM]; Mammal cell tox: -7%; Giardia FBPA inh-2: -6%; Rabbit FBPA inh: 4%; GAPDH counter: 2%

Results for COc1ccc(N2CCC(CNC(=O)Nc3cccc(OC)c3)C2)cc1 (stereo not drawn) ?
Sm TGR inh: -27%; LmPK inhibitor: -1%; Shiga toxin inh: 15; Tb PYK inh: -11%; Giardia FBPA inh-1: inconclusive; CHX counter: -1

Results for N#Cc1ccc(Cl)cc1NC(=O)CNCc1cccs1 ?
Sm TGR inh: -7%; LmPK inhibitor: -3%; Shiga toxin inh: 13; Tb PYK inh: 35%; Giardia FBPA inh-1: 16µM*; CHX counter: 7; Giardia growth: inconclusive; Mammal cell tox: 9%; Giardia FBPA inh-2: 2%; Rabbit FBPA inh: 4%; GAPDH counter: 8%

What do the screens show for `CCN(CC)S(=O)(=O)c1ccc(-c2cn3ccccc3n2)cc1`?
Tb PYK inh: -5%

What do the screens show for `Cc1cc(Cl)c(OCCOCCN2CCN(C)CC2)c(Br)c1`?
Sm TGR inh: -3%; LmPK inhibitor: -6%; Tb PYK inh: 20%; Giardia FBPA inh-1: 22µM*; CHX counter: 2; Giardia growth: 7%[10.4 µM]; Mammal cell tox: 13%; Giardia FBPA inh-2: 4%; Rabbit FBPA inh: 3%; GAPDH counter: 11%

Results for Cc1ccccc1OCC(O)CN1CCN(CC(O)COc2ccccc2C)C(C)C1 (stereo not drawn) ?
Sm TGR inh: 1%; LmPK inhibitor: -3%; Shiga toxin inh: -2; Tb PYK inh: 39%; Giardia FBPA inh-1: 14µM*; CHX counter: -3; Giardia growth: -25%; Mammal cell tox: -9%; Giardia FBPA inh-2: 4%; Rabbit FBPA inh: 6%; GAPDH counter: 5%

What do the screens show for `CCN1CCC2(CC1)N=C(c1ccc(F)cc1)C(=S)N2`?
Sm TGR inh: 5%; LmPK inhibitor: -19%; Shiga toxin inh: 30; Tb PYK inh: -9%; Giardia FBPA inh-1: 13µM*; CHX counter: 5; Giardia growth: -18%; Mammal cell tox: 0%; Giardia FBPA inh-2: -1%; Rabbit FBPA inh: 4%; GAPDH counter: 7%

Results for COc1cc(/C=C2\SC(c3ccc(C)cc3)=NC2=O)ccc1O ?
Sm TGR inh: inconclusive; LmPK inhibitor: 28µM*; Shiga toxin inh: 52*; Tb PYK inh: inconclusive; Giardia FBPA inh-1: 18µM*; CHX counter: 23*; Giardia growth: 26%; Mammal cell tox: -3%; Giardia FBPA inh-2: inconclusive; Rabbit FBPA inh: -30%; GAPDH counter: -1%

What do the screens show for `Cc1ccc(NC(=O)CSc2nc3nc(C)c(Br)cc3[nH]2)cc1F`?
Sm TGR inh: -3%; LmPK inhibitor: 12%; Shiga toxin inh: -5; Tb PYK inh: 2%; Giardia FBPA inh-1: 18µM*; CHX counter: 3; Giardia growth: inconclusive; Mammal cell tox: 6%; Giardia FBPA inh-2: 6%; Rabbit FBPA inh: 6%; GAPDH counter: 17%

Results for COc1ccc(/C=N/NC(=O)CC(=O)N/N=C/c2ccc(OC)cc2)cc1 ?
Sm TGR inh: -4%; LmPK inhibitor: 1%; Shiga toxin inh: 18; Tb PYK inh: -3%; Giardia FBPA inh-1: -2%; CHX counter: 5

Results for COc1cccc(C=Nc2cc(C)cc(C)c2)c1O ?
Sm TGR inh: -4%; LmPK inhibitor: -15%; Shiga toxin inh: -9; Tb PYK inh: 1%; Giardia FBPA inh-1: -1%; CHX counter: -3

Results for N#CC1=C(N)OC2=C(C(=O)CCC2)C1CCc1ccccc1 (stereo not drawn) ?
Sm TGR inh: -21%; LmPK inhibitor: 0%; Shiga toxin inh: -18; Tb PYK inh: -6%; Giardia FBPA inh-1: -21%; CHX counter: -3

Screens: PubChem, National Center for Advancing Translational Sciences (NCATS)
